The panel holds about 79,000 compounds, 15% with a hit somewhere; the sample as a whole holds those more often. No stated cut-off is given here; in the data, active means growth inhibition above about 70%; inactive means the rest.
How the values were obtained:
[1] = NCI Yeast Anticancer Drug Screen. Data for the rad50 strain (AID 155);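 further: 0% = growth of vehicle-only cultures of the same strain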; settings: S. cerevisiae rad50 strain growth inhibition; at 50.0 µM; active compounds read high
Method in brief: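 Compounds were tested on a yeast strain with an engineered DNA damage repair alteration; the reported value is growth inhibition normalised to vehicle treatment.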

[2] = NCI Yeast Anticancer Drug Screen. Data for the mec2-1 strain (AID 157); settings: S. cerevisiae mec2-1 strain, at 50.0 µM, active compounds read high
Method in brief: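 Readout is yeast growth inhibition, normalised to vehicle-treated controls, in the mec2-1 strain exposed to compound.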

[3] = NCI Yeast Anticancer Drug Screen. Data for the sgs1 mgt1 strain (AID 161);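 further: 0% = growth of cultures given vehicle only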; settings: S. cerevisiae sgs1 mgt1 strain, at 50.0 µM, active compounds read high
Method in brief: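 Compounds are added to genetically altered yeast, and growth is compared with cultures given vehicle alone to give percent inhibition.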

[4] = NCI Yeast Anticancer Drug Screen. Data for the cln2 rad14 strain (AID 165);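 further: 0% = growth equal to vehicle treated cultures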; settings: S. cerevisiae cln2 rad14 strain, at 50.0 µM, active compounds read high
Method in brief: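 Relative to vehicle controls, growth inhibition of compound-treated cln2 rad14 yeast was recorded.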

[5] = NCI Yeast Anticancer Drug Screen. Data for the bub3 strain (AID 167); settings: S. cerevisiae bub3 mutant strain, at 50.0 µM, active compounds read high
Method in brief: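 Growth of a checkpoint-deficient yeast mutant is measured after compound exposure. Values represent inhibition relative to vehicle.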

[6] = NCI Yeast Anticancer Drug Screen. Data for the mlh1 rad18 strain (AID 175); settings: S. cerevisiae mlh1 rad18 strain growth inhibition; at 50.0 µM; active compounds read high
Method in brief: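 Test agents were incubated with a yeast strain of defined genotype (DNA damage repair defect). Inhibition of growth was derived by comparison with vehicle-exposed cultures.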

Measured: growth inhibition

CN(C)NP(=O)(c1ccccc1)c1ccccc1
inactive: [1] 0.05% | [2] -3.05% | [3] -4.45% | [4] -10.5% | [5] 7.75% | [6] -2.9%

Clc1ccc(-c2ccccc2)cc1Cl
inactive: [1] 12.9% | [2] -12.5% | [3] -8.85% | [4] -0.8% | [5] 14.6% | [6] 1.9%

Cc1ccc(N=C(C(c2ccccc2)c2ccccc2)N(CCCl)CCCl)cc1
inactive: [1] 24.2% | [2] 3.45% | [3] 19.9% | [4] 13.3% | [5] 18.1% | [6] 24.1%

Nc1cccc2c1Cc1cc([N+](=O)[O-])ccc1-2
inactive: [1] 8.1% | [2] -37.2% | [3] 17.6% | [4] -14.4% | [5] 3.6% | [6] -1.4%

COc1cccc(C2CC(=O)c3cccn32)c1 (stereo not given)
inactive: [1] 11.3% | [2] 1.65% | [3] -4.7% | [4] 21.3% | [5] -5.25% | [6] -17.2%

CC(C)(C)c1ccc2c(cc[n+]3ccccc23)c1
inactive: [1] -9.05% | [2] -6.85% | [3] 2.05% | [4] 4.05% | [5] 2.35% | [6] -11.9%

CCC(C)c1ccc(O)cc1 (stereo not given)
inactive: [1] 3.5% | [2] -2.9% | [3] -5.95% | [4] -16.1% | [5] -5% | [6] -4.65%

O=C(O)CCc1ccc(NP(=O)(Oc2ccccc2)N(CCCl)CCCl)cc1 (stereo not given)
inactive: [1] 8.05% | [2] 6.65% | [3] 15.1% | [4] 14.7% | [5] 2.3% | [6] -20.2%

C/C=C/CC1(CC)C(=O)NC(=O)NC1=O
inactive: [1] 16.9% | [2] 10.9% | [3] 11.8% | [4] 16.6% | [5] 2% | [6] 8.1%

Cc1ccc(Cl)c2c1CC(=[N+]=[N-])C2=O
inactive: [1] 10.2% | [2] 5.2% | [3] 8.7% | [4] -0.45% | [5] 10.5% | [6] 7.15%

COc1cc(N=Nc2ccc([N+](=O)[O-])cc2)c([OH+]C)cc1[N+]#N.COc1cc(N=Nc2ccc([N+](=O)[O-])cc2)c([OH+]C)cc1[N+]#N.[Cl][Zn][Cl]
inactive: [1] 7% | [2] -1.05% | [3] -2.1% | [4] -3.15% | [5] 17.9% | [6] 12.6%

c1ccc(CC[N+]23CC[N+](CCc4ccccc4)(CC2)C3)cc1
inactive: [1] 27.9% | [2] 3.2% | [3] 1.4% | [4] -25.6% | [5] 4.5% | [6] 16%

NCCc1c[nH]c2ccccc12
inactive: [1] 10.8% | [2] -3.3% | [3] -15.8% | [4] 9% | [5] -0.75% | [6] -12.8%

Cc1cc(C)c(CCl)cc1CCl
inactive: [1] 16.2% | [2] -5.75% | [3] 26.4% | [4] -7% | [5] -7.15% | [6] 27.8%

CC(C)CC1N=C(NN=C(CCl)CCl)SP1(=O)NCCCCCCNP1(=O)SC(NN=C(CCl)CCl)=NC1CC(C)C (stereo not given)
inactive: [1] 2.95% | [2] 12.1% | [3] 11.4% | [4] -11.7% | [5] 15.9% | [6] 13.8%

CC(=O)NCN(C)[N+](=O)[O-]
inactive: [1] -9.6% | [2] -4.95% | [3] 8.85% | [4] -11% | [5] -19.8% | [6] -6.5%

COc1ccc(/C=C/C=C2C(=O)NC(=S)NC2=O)cc1
inactive: [1] 25.6% | [2] 4.55% | [3] 29.1% | [4] 11.2% | [5] 0.75% | [6] 25.2%

C[n+]1ccc2ccccc2c1-c1c2ccccc2cc[n+]1C
inactive: [1] 27.4% | [2] 3.65% | [3] -2.55% | [4] 18.9% | [5] 3% | [6] 6.05%

CC1=C(Cl)C=CP(=O)(Oc2ccccc2)C1 (stereo not given)
inactive: [1] 19.5% | [2] -14.4% | [3] -12.2% | [4] 29.2% | [5] -5.6% | [6] -8.15%

N#CC1(c2ccccc2)CCN(C2(c3ccccc3)CCCCC2)CC1
inactive: [1] -23.4% | [2] -30.2% | [3] -5.7% | [4] 4.25% | [5] -3.55% | [6] -30.1%

[Pd].c1ccc([PH+](CC[PH+](c2ccccc2)c2ccccc2)c2ccccc2)cc1.c1ccc([PH+](CC[PH+](c2ccccc2)c2ccccc2)c2ccccc2)cc1
inactive: [1] 24.8% | [2] 12.8% | [3] 59.5% | [4] 15.1% | [5] 15.7% | [6] 24.2%

CC(C)c1cc(C(C)C)c(S(=O)(=O)N=[N+]=[N-])c(C(C)C)c1
inactive: [1] 12.6% | [2] -0.8% | [3] -31.4% | [4] -8.3% | [5] -16.9% | [6] -7.95%

CC(C)NC(=O)C(Cl)CCl (stereo not given)
inactive: [1] 13.7% | [2] 8.9% | [3] 18.3% | [4] 11.5% | [5] 2.8% | [6] 6.7%

CCCCCCCCP(=O)(O)OP(=O)(O)OCC1OC(n2ccc(N)nc2=O)C(O)C1O (stereo not given)
inactive: [1] -11.2% | [2] -20.1% | [3] -9.55% | [4] 7.15% | [5] -12.2% | [6] -9%

Clc1cccc(Cl)c1CBr
inactive: [1] 23.1% | [2] -19.1% | [3] 19.3% | [4] 15.8% | [5] 15.3% | [6] 10.1%

Cc1ccc(OP(=O)(Oc2ccc(C)cc2)Oc2ccc(C)cc2)cc1.Cc1ccc(OP(=O)(Oc2ccc(C)cc2)Oc2ccc(C)cc2)cc1.Cc1ccc(OP(=O)(Oc2ccc(C)cc2)Oc2ccc(C)cc2)cc1.Cc1ccc(OP(=O)(Oc2ccc(C)cc2)Oc2ccc(C)cc2)cc1.[Nd+3].[O-][Cl+3]([O-])([O-])O
inactive: [1] 34.4% | [2] 23.7% | [3] 37.8% | [4] 27% | [5] 52.8% | [6] 25.7%

CC(CCl)N1CCCCCC1 (stereo not given)
inactive: [1] -14.3% | [2] -16.8% | [3] 8% | [4] -20.8% | [5] 5.3% | [6] -6.8%

C=CCCCCCCCCC(=O)Nc1ccc(Cl)cc1C(=O)c1ccccc1
inactive: [1] -2.3% | [2] 0% | [3] 4.3% | [4] 28.2% | [5] -7.95% | [6] 13.8%

c1ccc2c(c1)sc1ccccc12
inactive: [1] 15.5% | [2] -13.7% | [3] 16.9% | [4] -29.4% | [5] -8.6% | [6] 15.2%

Oc1ccccc1C=NC1CCCCC1N=Cc1ccccc1O.[Ni] (stereo not given)
inactive: [1] 18.7% | [2] 4.05% | [3] 7.9% | [4] -8.6% | [5] -0.55% | [6] -10.4%

CN1C(=O)C(=CN(C)c2ccccc2)C(=O)N(C)C1=O
inactive: [1] 13.2% | [2] 8.4% | [3] 23.7% | [4] 13.5% | [5] 4.4% | [6] -8.85%

CC12CC/C(=N/NC(=O)Cc3c[nH]c4ccccc34)C=C1CCC1C2CCC2(C)C(OC(=O)c3ccccc3)CCC12 (stereo not given)
inactive: [1] 35.8% | [2] 28.6% | [3] 24.1% | [4] 0.65% | [5] 3.3% | [6] 34.8%

COc1ccc2c(c1OC)C13CCN(C)C(C2)C12C=CC(=O)C3c1c(OC)ccc(OC)c12 (stereo not given)
inactive: [1] 37.4% | [2] 6.95% | [3] 24.2% | [4] 18.8% | [5] 4.2% | [6] 27.2%

NCCCN1CCN(c2ccccc2)CC1
inactive: [1] -0.45% | [2] -30.2% | [3] -12.6% | [4] 26% | [5] -28.6% | [6] -39.5%

CN(C)C(=O)Oc1ccc(C2CCCN2C)cn1 (stereo not given)
inactive: [1] 3.95% | [2] 5.45% | [3] 3.75% | [4] -13.1% | [5] -6% | [6] -22.7%

CCOC(CCCN1CCC2(CC1)C(=O)N(C)CN2c1ccccc1)(OCC)c1ccc(F)cc1
inactive: [1] 8.45% | [2] 20.8% | [3] 16.4% | [4] 2.3% | [5] 30.2% | [6] 25.2%

CCCCCCCCCCP(=O)(O)O
inactive: [1] -4.9% | [2] -27.4% | [3] -13.3% | [4] -30.3% | [5] -1.6% | [6] -2.85%

O=C(O)Cc1ccc2c(c1)OCO2
inactive: [1] 20.9% | [2] -0.35% | [3] 28.1% | [4] 12.2% | [5] -11.3% | [6] 23.6%

CN(C1CCCC1)C1CCCC1
inactive: [1] -27.1% | [2] -25.9% | [3] -24.1% | [4] 5.3% | [5] 2.25% | [6] -7.7%

CN1C(=O)c2ccccc2NC(=O)C12O[C@@H]2c1ccccc1 (stereo not given in full)
inactive: [1] 0.05% | [2] -19.7% | [3] -4.95% | [4] 14.3% | [5] -9.7% | [6] -16.9%

— PubChem BioAssay (NCI)
